Rows were chosen to be rich in hits. Some 2.4% of all compounds tested hit in one or more screens of this group.
AmpC det inh – blocks E. coli AmpC beta-lactamase in presence of detergent; P00811; Potency, µM (doses to about 28.7 µM), for the others: at the highest dose activity change, negative = inhibition; purified AmpC, nitrocefin hydrolysis with detergent; 71,000 compounds, 0.09% hits; active = well fitted curve in the direction sought with a large enough effect; inconclusive = small, poorly fitted or top-dose-only effect; also: % is scaled to controls: 0 for no effect and ±100 for the full control effect
Target sequence (P00811 whole entry, looked up): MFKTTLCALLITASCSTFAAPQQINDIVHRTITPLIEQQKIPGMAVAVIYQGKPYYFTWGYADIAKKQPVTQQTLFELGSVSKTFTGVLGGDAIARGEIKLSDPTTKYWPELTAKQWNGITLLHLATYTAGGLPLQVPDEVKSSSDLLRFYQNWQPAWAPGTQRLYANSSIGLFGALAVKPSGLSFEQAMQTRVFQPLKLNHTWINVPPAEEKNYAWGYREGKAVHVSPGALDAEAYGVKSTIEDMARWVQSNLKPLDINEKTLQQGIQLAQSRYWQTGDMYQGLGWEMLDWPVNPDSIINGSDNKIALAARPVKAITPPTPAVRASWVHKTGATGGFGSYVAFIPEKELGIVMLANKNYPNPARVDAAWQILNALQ
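E. coli AmpC (5.3 nM) in 20 mM phosphate pH 7.0 with 0.01% Triton X-100, preincubated 15 min RT with compound; nitrocefin (2 uL of 800 uM stock) hydrolysis followed by 480 nm absorbance every 20 s over 4 min.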
Anthrax LT inh – anthrax lethal toxin internalization inhibition; Cells, anthrax lethal toxin internalization, FRET ratio (460/530); Potency, µM (highest dose often 40 µM), for inactives: at the top dose activity change, negative = inhibition, most hits filed as inhibitors; 70,000 compounds, 0.67% hits; also: % is scaled to controls: 0 for no effect and ±100 for the full control effect; nearly all actives have a fitted effect of over 50% in size
SmPrx2 inh – Schistosoma mansoni Prx2 inhibition | S. mansoni Prx2 activity coupled to TGR/GSH (TGR is thioredoxin glutathione reductase), NADPH fluorescence loss, qHTS | Potency, µM | 65,000 compounds, 0.07% hits | AID 448
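Purified S. mansoni TGR and Prx2 in pH 7.4 phosphate buffer with EDTA and Tween-20 were preincubated with compounds for 15 min. Further NADPH/GSH was added, then a 2.5 mM H2O2 aliquot initiated turnover, followed kinetically by NADPH fluorescence.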
AmpC nodet inh – inhibitors of E. coli AmpC beta-lactamase without detergent | P00811 | AmpC nitrocefin hydrolysis, absorbance 480 nm, no detergent | Potency, µM (doses to about 28.7 µM), for the others: top-dose activity change, negative = inhibition | 71,000 compounds, 1.8% hits | AID 585; also: % of control where 0% means no effect
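Enzyme, pH 7.0 phosphate. Compound titrations were pre-incubated with AmpC for 15 min at room temperature before nitrocefin (stock 800 uM) addition; product formation was recorded at 480 nm every 20 s for 4 min.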
Starred values were filed as active, the others as inactive; ! = not active in a repeat; [ ] = remark or other dose. Unless noted, calls follow the shape of the full dose curve. Potency is read from the fitted curve at half-maximal effect.

How did COCCNc1ncnc2ccc(-c3ccc(C(=O)N(C)C)cc3)cc12 do in these assays?
AmpC det inh: -1%; Anthrax LT inh: 6%; SmPrx2 inh: >57; AmpC nodet inh: 1%

What do the screens show for `Cc1noc(C)c1-c1nccc(NCc2ccccc2)n1`?
AmpC det inh: 3%; Anthrax LT inh: inconclusive; SmPrx2 inh: >57; AmpC nodet inh: -5%

What do the screens show for `CN1CCN(C(=O)c2cn(C)c3ccc(S(=O)(=O)N(C)C4CCCCC4)cc3c2=O)CC1`?
AmpC det inh: 12%; Anthrax LT inh: -23%; SmPrx2 inh: >57; AmpC nodet inh: 27%

What do the screens show for `CCC(C)SCc1nc2ccccc2[nH]1` (stereo not drawn)?
AmpC det inh: -4%; Anthrax LT inh: 5%; AmpC nodet inh: -12%

Results for Cn1nc(-c2ccc(Cl)cc2)c2cc(C(=O)NC3CC3)sc21 ?
AmpC det inh: 10%; Anthrax LT inh: -2%; SmPrx2 inh: >57; AmpC nodet inh: 4µM*[single pt active]

What do the screens show for `O=C(Nc1ccc(F)c(Cl)c1)c1ccc2c(=O)n3c(nc2c1)CCCCC3`?
AmpC det inh: 2%; Anthrax LT inh: -13%; SmPrx2 inh: >57; AmpC nodet inh: 16%

What do the screens show for `CCN1C(=O)[C@H]2[C@H]3[C@H](O)[C@H](O)C/C(=N/NC(=O)OCc4ccc(OC)cc4)[C@H]3CC[C@@H]2C1=O`?
Anthrax LT inh: 5%[0.32 µM]

What do the screens show for `COc1cccc(CNC(=O)Nc2cccs2)c1`?
AmpC det inh: -1%; Anthrax LT inh: inconclusive; SmPrx2 inh: >57; AmpC nodet inh: 13µM*

What do the screens show for `CCOC(=O)N1CCN(c2c(NCCCN(CC)c3cccc(C)c3)c(=O)c2=O)CC1`?
AmpC det inh: -3%; Anthrax LT inh: 1%; SmPrx2 inh: >57; AmpC nodet inh: 84%

What do the screens show for `CCOC(=O)c1c(N)nn(C(C)=O)c1-c1ccccc1`?
AmpC det inh: -7%; Anthrax LT inh: -1%; SmPrx2 inh: >57; AmpC nodet inh: 2%

What do the screens show for `Cc1cc(C(=O)CN2CC(C)OC(C)C2)c(C)n1-c1ccccc1` (stereo not drawn)?
AmpC det inh: 13%; Anthrax LT inh: 7%; SmPrx2 inh: >57; AmpC nodet inh: 4µM*[single pt active]

Results for CC(C)=CCC/C(C)=C/COc1c2ccoc2cc2oc(=O)ccc12 ?
AmpC det inh: 14%; Anthrax LT inh: inconclusive; SmPrx2 inh: >57; AmpC nodet inh: 13µM*

How did CC1CCN(c2nc3c(c(=O)[nH]c(=O)n3C)n2Cc2ccccc2)CC1 do in these assays?
AmpC det inh: 10%; Anthrax LT inh: 21%; SmPrx2 inh: >57; AmpC nodet inh: 0%

How did CC(C)N(Cc1nc(-c2ccccc2)no1)C(=O)CSc1ccccc1 do in these assays?
AmpC det inh: -1%; Anthrax LT inh: -28%; SmPrx2 inh: >57; AmpC nodet inh: 38%

How did CCN1C(=O)[C@H]2[C@H]3[C@H](O)[C@H](O)C/C(=N/OC/C=C(\C)CCC=C(C)C)[C@H]3CC[C@@H]2C1=O do in these assays?
Anthrax LT inh: 2%[1.6 µM]

Results for O=C(NC1CCN(Cc2ccccc2)CC1)C1COc2ccccc2O1 (stereo not drawn) ?
AmpC det inh: -3%; Anthrax LT inh: -4%; SmPrx2 inh: >57; AmpC nodet inh: -2%

What do the screens show for `Nc1cccc(-c2nc3ccc(N)cc3s2)c1`?
AmpC det inh: -3%; Anthrax LT inh: inconclusive; SmPrx2 inh: >57; AmpC nodet inh: 4%

What do the screens show for `CCCN(CCC)CCNC(=O)c1cc2c(=O)n(C)c3ccccc3c2n1C`?
AmpC det inh: 13%; Anthrax LT inh: 4µM*; SmPrx2 inh: >57; AmpC nodet inh: 30%

How did COc1ccc(Cl)cc1NC(=O)Cn1c(=O)n2nc(C)nc2c2ccccc21 do in these assays?
AmpC det inh: 11%; Anthrax LT inh: -4%; SmPrx2 inh: >57; AmpC nodet inh: 4µM*[single pt active]

What do the screens show for `CCCCNc1nc(C)nc2c1nc(-c1ccccc1)n2C1CCN(Cc2ccccc2)C1` (stereo not drawn)?
AmpC det inh: 10%; Anthrax LT inh: 13µM*; AmpC nodet inh: 96%

What do the screens show for `N#Cc1cccc(-c2ccc3ncnc(NCc4cccnc4)c3c2)c1`?
AmpC det inh: 7%; Anthrax LT inh: 4%; SmPrx2 inh: inactive; AmpC nodet inh: 20%

Results for O=C(Cc1cccs1)Nc1ccc(S(=O)(=O)N2CCCCC2)cc1 ?
AmpC det inh: -2%; Anthrax LT inh: -3%; SmPrx2 inh: >57; AmpC nodet inh: 13µM*[single pt active]

How did Cc1cccc2ccccc12 do in these assays?
AmpC det inh: 8%; Anthrax LT inh: -7%; AmpC nodet inh: -1%

How did COc1ccccc1-c1ccc2ncnc(N3CCOCC3)c2c1 do in these assays?
AmpC det inh: 7%; Anthrax LT inh: inconclusive; SmPrx2 inh: >57; AmpC nodet inh: 133%

How did FC(F)(F)c1ccccc1-c1cc(NCCN2CCOCC2)ncn1 do in these assays?
AmpC det inh: -5%; Anthrax LT inh: 0%; SmPrx2 inh: >57; AmpC nodet inh: 11%

What do the screens show for `NC(=NCCCCCCN=C(N)/N=C(\N)Nc1ccc(Cl)cc1)/N=C(\N)Nc1ccc(Cl)cc1`?
AmpC det inh: 1%; Anthrax LT inh: inconclusive; SmPrx2 inh: >57; AmpC nodet inh: 2.5µM*

Results for CCN(CC)CCNC(=O)c1cn(C)c2ccc(S(=O)(=O)N(C)C3CCCCC3)cc2c1=O ?
AmpC det inh: 12%; Anthrax LT inh: 4µM*; SmPrx2 inh: >57; AmpC nodet inh: 4µM*[single pt active]

Results for Brc1ccc(-c2noc(CCc3ccccc3)n2)o1 ?
AmpC det inh: 10%; Anthrax LT inh: inconclusive; SmPrx2 inh: >57; AmpC nodet inh: 4µM*[single pt active]

What do the screens show for `O=C(C1CCCN1S(=O)(=O)c1cccc2cccnc12)N1CCc2ccccc21` (stereo not drawn)?
AmpC det inh: 9%; Anthrax LT inh: 6%; SmPrx2 inh: >57; AmpC nodet inh: 39%

How did COc1ccc(NC(=O)CC2Oc3ccccc3NC2=O)cc1 (stereo not drawn) do in these assays?
AmpC det inh: 9%; Anthrax LT inh: -5%; SmPrx2 inh: >57; AmpC nodet inh: 4µM*[single pt active]

How did CCSc1nnc(NC(=O)c2ccc(Br)s2)s1 do in these assays?
AmpC det inh: 1%; SmPrx2 inh: >57; AmpC nodet inh: 10µM*

Results for Cc1c(-c2ccc(Cl)cc2)noc1C1CCN(CCc2ccccc2)CC1 ?
AmpC det inh: -4%; Anthrax LT inh: inconclusive; SmPrx2 inh: >57; AmpC nodet inh: 11%

Results for N#Cc1nc(-c2ccc(F)cc2)oc1NCc1cccc2c1OCO2 ?
AmpC det inh: 8%; Anthrax LT inh: inconclusive; SmPrx2 inh: >57; AmpC nodet inh: -22%

Results for CSc1nc(N)c(C#N)c(-c2ccc(Cl)cc2)c1C#N ?
AmpC det inh: -4%; Anthrax LT inh: inconclusive; SmPrx2 inh: >57; AmpC nodet inh: inconclusive
